The source of these data is PubChem BioAssay.

Records with an inconclusive call do not appear. The source made the active and inactive calls.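 How the source made its calls, unless noted: active means inhibition above the screen-wide mean plus 3 SD, about 51%; inactive means the rest.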

The nature of experiment [1]: yeast TOR pathway RPL19A-GFP modulators, primary screen, cell-based, S. cerevisiae, multiplex flow cytometry (AID 1862; in the data active means percent of DMSO control GFP below about 86%;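 further: lower values mimic rapamycin by blocking the RPL19A rise seen in DMSO cells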). The note with it: S. cerevisiae RPL19A-GFP strain, flow cytometry fluorescence, 3 h; at 10 µM; stronger effect = lower value. (A flow cytometer gives signals particle by particle.)
Experiment [2] is described as follows: modulators of MEP2-GFP levels in yeast, primary screen, S. cerevisiae, multiplex flow cytometry (AID 1867;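 active means GFP response, as percent of the DMSO control, above the screen-wide mean plus 3 SD, about 139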;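 further: median GFP channel fluorescence of barcode-gated MEP2-GFP cells measured by flow cytometry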). The note with it: S. cerevisiae MEP2-GFP strain, 3 h, at 10 µM, stronger effect = higher value, 100% means same as DMSO wells.
The nature of experiment [3]: modulators of CIT2-GFP expression in yeast, primary screen, S. cerevisiae, GFP fusion, multiplex flow cytometry (AID 1870;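 active means percent response above a set limit, the screen-wide mean plus 3 SD, cut at about 130% in these data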;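 further: barcoded CIT2-GFP strain pooled with four other GFP strains with rapamycin as positive control; median GFP fluorescence per well over plate mean of DMSO wells so 100% = DMSO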). The note with it: 3 h, at 10 µM, stronger effect = higher value.
Experiment [4] in a line: modulators of LAP4-GFP expression in yeast, primary screen, S. cerevisiae, multiplex flow cytometry (AID 1873;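 active means GFP signal, as percent of the solvent control, above the screen mean plus 3 SD, about 149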). Conditions: 3 h, at 10 µM, stronger effect = higher value.
Experiment [5] can be described thus: modulators of AGP1-GFP expression in yeast TOR pathway, primary screen, cell-based, multiplex flow cytometry, S. cerevisiae (AID 1887;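 active means GFP signal above the screen-wide mean plus 3 SD, that is over about 124.5% of the solvent control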;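 further: AGP1-GFP fusion strain of S. cerevisiae within a five-strain barcoded multiplex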). The note with it: 3 h, at 10 µM, stronger effect = higher value.
A short description of experiment [6]: inhibitors of CD8+ T cell-vesicle binding, pilot screen, LFA-1/ICAM-1 modulator project, MLPCN validation set, flow cytometry (AID 2523;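 active means response below a set limit, under 55% cells CD8-positive and vesicle-bound, and CD8 cells' 90th-percentile brightness under 279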;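 on vesicle binding response: mean PE anti-B7-1 fluorescence of CD8+ cells relative to row control; 100% = QL9-loaded vesicles with DMSO vehicle in the same plate row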). Conditions: 2C mouse CD8+ T cells, at 7 µM, stronger effect = lower value; double positive events: measured here: CD8+/vesicle+ event percentage.
The target of experiment [7] is Integrin beta-1 (Homo sapiens) + Integrin alpha-4 (Homo sapiens) (UniProt P13612+P05556). The experiment in a line: inhibition of HUTS-21 binding to VLA-4, pilot screen, VLA-4 allosteric modulator project, U937 cells, HUTS-21 mAb, flow cytometry, validation set (AID 2674;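 active means inhibition above 50%, about 3 SD of the validation set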;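 further: antibody binding induced by the VLA-4 ligand LDV present at three times its Kd; 0% = LDV ligand with antibody and no compound and 100% = antibody without LDV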). Conditions: HUTS-21 LIBS mAb binding, at 6.7 µM, stronger effect = higher value, binding induced by LDV ligand.
Integrin beta-1 (Homo sapiens) + Integrin alpha-4 (Homo sapiens), sequence (P05556 whole entry, looked up): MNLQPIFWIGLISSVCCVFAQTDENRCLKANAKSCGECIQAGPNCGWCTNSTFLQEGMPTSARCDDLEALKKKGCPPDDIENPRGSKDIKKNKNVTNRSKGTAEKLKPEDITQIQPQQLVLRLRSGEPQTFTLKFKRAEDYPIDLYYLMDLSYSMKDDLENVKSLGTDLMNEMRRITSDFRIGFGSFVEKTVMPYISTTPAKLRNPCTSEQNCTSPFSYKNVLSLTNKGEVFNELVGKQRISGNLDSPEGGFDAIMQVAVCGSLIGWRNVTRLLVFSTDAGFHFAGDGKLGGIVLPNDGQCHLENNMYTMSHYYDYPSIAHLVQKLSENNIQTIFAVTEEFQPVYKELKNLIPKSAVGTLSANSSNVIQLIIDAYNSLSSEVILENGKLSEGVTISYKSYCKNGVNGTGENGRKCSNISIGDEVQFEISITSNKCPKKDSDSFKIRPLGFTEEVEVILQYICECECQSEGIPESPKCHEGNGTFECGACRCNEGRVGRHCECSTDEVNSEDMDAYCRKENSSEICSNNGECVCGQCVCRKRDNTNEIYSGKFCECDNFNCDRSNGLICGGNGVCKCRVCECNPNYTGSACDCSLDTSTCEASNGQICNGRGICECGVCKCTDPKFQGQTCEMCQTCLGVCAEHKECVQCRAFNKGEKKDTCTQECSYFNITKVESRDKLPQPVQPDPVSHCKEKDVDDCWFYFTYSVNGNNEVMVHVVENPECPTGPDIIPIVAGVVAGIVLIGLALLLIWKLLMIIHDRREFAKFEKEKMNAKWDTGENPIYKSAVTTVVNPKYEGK
Integrin beta-1 (Homo sapiens) + Integrin alpha-4 (Homo sapiens), sequence (P13612 whole entry, looked up): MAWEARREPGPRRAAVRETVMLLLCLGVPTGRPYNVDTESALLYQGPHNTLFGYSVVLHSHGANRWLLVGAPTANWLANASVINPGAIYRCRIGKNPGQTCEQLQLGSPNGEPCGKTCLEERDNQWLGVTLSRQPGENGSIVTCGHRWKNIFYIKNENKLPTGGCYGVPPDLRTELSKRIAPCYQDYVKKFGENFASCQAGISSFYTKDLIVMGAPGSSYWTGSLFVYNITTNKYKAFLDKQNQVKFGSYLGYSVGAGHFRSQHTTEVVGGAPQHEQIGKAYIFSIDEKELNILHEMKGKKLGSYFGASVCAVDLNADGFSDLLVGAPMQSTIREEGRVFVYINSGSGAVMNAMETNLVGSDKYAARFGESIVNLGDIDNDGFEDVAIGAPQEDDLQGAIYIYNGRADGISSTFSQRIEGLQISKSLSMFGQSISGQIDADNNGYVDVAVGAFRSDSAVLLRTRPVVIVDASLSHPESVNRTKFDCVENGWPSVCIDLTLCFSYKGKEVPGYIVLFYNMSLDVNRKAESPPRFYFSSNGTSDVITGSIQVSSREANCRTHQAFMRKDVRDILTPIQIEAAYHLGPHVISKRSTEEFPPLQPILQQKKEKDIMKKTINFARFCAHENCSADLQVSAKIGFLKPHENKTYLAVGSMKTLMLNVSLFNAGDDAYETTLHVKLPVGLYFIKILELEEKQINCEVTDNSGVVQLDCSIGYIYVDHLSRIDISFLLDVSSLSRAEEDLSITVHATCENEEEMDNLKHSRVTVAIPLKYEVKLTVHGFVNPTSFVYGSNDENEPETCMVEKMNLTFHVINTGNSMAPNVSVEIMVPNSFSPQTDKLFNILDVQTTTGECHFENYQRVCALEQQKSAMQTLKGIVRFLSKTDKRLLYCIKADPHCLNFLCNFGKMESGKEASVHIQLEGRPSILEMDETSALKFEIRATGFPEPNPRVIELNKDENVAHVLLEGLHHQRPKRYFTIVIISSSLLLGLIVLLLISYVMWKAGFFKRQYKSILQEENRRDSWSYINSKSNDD

The nature of experiment [8]: superoxide lowering in aged yeast cells, pilot screen, validation compound set (AID 2706;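 active means superoxide response below 65% of plate, a cut near 3 SD across the whole screen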;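 further: yeast exposed to compound for one week at 30 degrees C before staining; 100% = mean of all compound wells on the same plate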). The note with it: S. cerevisiae aging, superoxide DHE fluorescence; at 10 µM; stronger effect = lower value.
The target of experiment [9] is Beta-adrenergic receptor kinase 1 (Homo sapiens) (UniProt P25098). The experiment in a line: GRK2 binders displacing RNA aptamer, biochemical, validation, human GRK2, bead flow cytometry (AID 488806;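 active means aptamer binding inhibition above 30%, about 3 SD of noise from non-fluorescent compounds; inactive means inhibition at or below 30%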). The note with it: bead-bound GRK2, FAM-aptamer displacement, at 10 µM, stronger effect = higher value.
Beta-adrenergic receptor kinase 1 (Homo sapiens), sequence (P25098 whole entry, looked up): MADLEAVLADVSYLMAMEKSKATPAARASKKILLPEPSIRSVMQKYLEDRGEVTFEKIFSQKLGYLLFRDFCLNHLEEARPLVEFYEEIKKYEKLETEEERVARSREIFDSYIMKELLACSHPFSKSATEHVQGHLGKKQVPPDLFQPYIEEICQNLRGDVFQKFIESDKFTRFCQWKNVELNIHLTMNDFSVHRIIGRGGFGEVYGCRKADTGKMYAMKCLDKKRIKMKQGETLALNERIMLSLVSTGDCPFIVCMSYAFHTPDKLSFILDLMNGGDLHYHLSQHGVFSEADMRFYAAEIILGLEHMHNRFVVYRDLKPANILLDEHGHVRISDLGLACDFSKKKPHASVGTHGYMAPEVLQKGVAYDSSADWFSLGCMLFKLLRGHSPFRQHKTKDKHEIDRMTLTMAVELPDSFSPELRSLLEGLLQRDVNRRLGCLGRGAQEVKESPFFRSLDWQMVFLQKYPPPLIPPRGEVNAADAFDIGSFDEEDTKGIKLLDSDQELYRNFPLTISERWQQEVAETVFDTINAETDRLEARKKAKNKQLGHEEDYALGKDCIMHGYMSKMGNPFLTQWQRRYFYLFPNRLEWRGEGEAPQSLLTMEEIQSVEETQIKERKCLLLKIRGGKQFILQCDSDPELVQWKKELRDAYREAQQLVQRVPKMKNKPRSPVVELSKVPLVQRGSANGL
Experiment [10] deals with Beta-2 adrenergic receptor (Homo sapiens) (UniProt P07550). Briefly: beta2AR agonists driving receptor internalization, pilot screen, cell-based, FAP fluorogen, flow cytometry, validation set (AID 504459;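 active means percent response above 42, roughly 3 SD of non-fluorescent test compounds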;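 further: agonist-driven loss of surface beta2AR via internalization measured by FAP dye flow cytometry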). Conditions: Am2.2-beta2AR cells, FAP surface receptor flow cytometry; at 10 µM; stronger effect = higher value.
Beta-2 adrenergic receptor (Homo sapiens), sequence (P07550 whole entry, looked up): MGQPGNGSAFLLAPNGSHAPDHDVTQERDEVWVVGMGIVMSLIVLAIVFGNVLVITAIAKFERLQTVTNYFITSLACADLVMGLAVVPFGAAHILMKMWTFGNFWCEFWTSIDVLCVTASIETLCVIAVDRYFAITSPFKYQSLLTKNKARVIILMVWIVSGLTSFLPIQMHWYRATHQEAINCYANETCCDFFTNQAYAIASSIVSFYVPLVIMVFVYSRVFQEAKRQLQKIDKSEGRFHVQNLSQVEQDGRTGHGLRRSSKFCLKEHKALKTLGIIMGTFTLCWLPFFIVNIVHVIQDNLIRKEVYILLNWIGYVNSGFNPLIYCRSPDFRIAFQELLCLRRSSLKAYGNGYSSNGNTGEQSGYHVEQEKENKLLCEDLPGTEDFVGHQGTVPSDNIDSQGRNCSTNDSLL
In experiment [11] the target is AP-2 complex subunit beta (Homo sapiens) (UniProt P63010). The experiment in a line: inhibitors of arrestin peptide binding to AP2, pilot screen, biochemical, validation set, GST-AP2 beads, flow cytometry (AID 504541;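 active means inhibition above 54%, about 3 SD of non-fluorescent compounds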;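 further: AP2 carries R879A mutation and is captured from E. coli lysate; bead-bound FITC arrestin peptide fluorescence measuring arrestin peptide binding to AP2; 0% = DMSO wells and 100% = excess unlabeled arrestin peptide control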). Conditions: FITC arrestin peptide, at 10 µM, stronger effect = higher value, AP2 beta2 appendage fragment, R879A mutant.
AP-2 complex subunit beta (Homo sapiens), sequence (P63010 whole entry, looked up, the tested form may be a part, one chain of several): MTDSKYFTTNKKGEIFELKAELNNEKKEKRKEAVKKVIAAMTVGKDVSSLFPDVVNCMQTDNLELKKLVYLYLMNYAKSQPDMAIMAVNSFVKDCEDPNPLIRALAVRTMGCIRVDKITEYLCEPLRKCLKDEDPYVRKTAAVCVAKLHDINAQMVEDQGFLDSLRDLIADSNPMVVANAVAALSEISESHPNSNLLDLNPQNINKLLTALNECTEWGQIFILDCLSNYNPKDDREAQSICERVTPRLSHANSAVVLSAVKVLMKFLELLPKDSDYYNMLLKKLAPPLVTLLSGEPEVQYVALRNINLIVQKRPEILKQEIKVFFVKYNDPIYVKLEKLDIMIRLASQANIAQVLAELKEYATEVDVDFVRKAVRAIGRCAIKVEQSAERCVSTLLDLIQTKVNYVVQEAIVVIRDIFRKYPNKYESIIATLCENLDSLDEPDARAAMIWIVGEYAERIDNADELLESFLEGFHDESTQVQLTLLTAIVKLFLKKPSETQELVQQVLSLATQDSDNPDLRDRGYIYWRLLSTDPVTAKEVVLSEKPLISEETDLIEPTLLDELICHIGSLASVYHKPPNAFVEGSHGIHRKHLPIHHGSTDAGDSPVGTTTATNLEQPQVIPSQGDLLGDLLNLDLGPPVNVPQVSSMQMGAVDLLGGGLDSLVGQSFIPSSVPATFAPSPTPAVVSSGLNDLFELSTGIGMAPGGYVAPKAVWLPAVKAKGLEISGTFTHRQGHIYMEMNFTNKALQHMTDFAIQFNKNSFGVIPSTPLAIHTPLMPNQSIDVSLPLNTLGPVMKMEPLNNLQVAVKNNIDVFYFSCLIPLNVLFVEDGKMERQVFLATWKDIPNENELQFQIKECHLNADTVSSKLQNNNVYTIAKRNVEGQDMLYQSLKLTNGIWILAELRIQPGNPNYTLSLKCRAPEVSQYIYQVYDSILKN
Experiment [12] in a line: yeast V-ATPase proton transport modulators, S. cerevisiae, pHLuorin, HTS validation (AID 504600; in the data active means response above about 15%;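 further: plate controls were DMSO for no effect and reference compound for full effect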). The note with it: S. cerevisiae pHLuorin cytosolic pH, at 10 µM, stronger effect = higher value.
Experiment [13] relates to anti-desmoglein-3 scFv antibody binding to human DSG3. Briefly: inhibitors of anti-DSG3 scFv binding to DSG3, pilot screen, biochemical, validation compound set, bead-based, flow cytometry (AID 588368;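 active means binding below the plate cutoff, the plate median minus 3 SD, with a reading above zero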;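 further: signal is the median channel fluorescence of bead-bound GFP antibody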). The note with it: Protein G beads, DSG3-Fc, scFv-GFP binding, at 10 µM, stronger effect = lower value.
A short description of experiment [14]: inhibitors of fungal efflux pumps CDR1, CDR2, MDR1, pilot screen, validation compound set, multiplex, phenotypic (AID 588506;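 active means efflux inhibition above 0.42, the validation set average plus 4 SD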;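 further: Nile Red retained in cells so higher fluorescence means more efflux inhibition; 0 = negative control wells and 1 = enniatin B 25 µM full block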). The note with it: S. cerevisiae pump-expressing triplex, Nile Red efflux flow cytometry; at 10 µM; stronger effect = higher value; the pumps come from Candida albicans.
The target in experiment [15] is ATP-binding cassette sub-family B member 6 (Homo sapiens) (UniProt Q9NP58). Briefly: ABCB6 transporter inhibitors, pilot screen, K562-ABCB6 cells, flow cytometry, validation set (AID 588550).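 Further: 0% = DMSO wells and 100% = benzethonium chloride 70 µM positive control.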 The note with it: K562-ABCB6 porphyrin accumulation, 1 h, at 10 µM, stronger effect = higher value.
ATP-binding cassette sub-family B member 6 (Homo sapiens), sequence (Q9NP58 whole entry, looked up): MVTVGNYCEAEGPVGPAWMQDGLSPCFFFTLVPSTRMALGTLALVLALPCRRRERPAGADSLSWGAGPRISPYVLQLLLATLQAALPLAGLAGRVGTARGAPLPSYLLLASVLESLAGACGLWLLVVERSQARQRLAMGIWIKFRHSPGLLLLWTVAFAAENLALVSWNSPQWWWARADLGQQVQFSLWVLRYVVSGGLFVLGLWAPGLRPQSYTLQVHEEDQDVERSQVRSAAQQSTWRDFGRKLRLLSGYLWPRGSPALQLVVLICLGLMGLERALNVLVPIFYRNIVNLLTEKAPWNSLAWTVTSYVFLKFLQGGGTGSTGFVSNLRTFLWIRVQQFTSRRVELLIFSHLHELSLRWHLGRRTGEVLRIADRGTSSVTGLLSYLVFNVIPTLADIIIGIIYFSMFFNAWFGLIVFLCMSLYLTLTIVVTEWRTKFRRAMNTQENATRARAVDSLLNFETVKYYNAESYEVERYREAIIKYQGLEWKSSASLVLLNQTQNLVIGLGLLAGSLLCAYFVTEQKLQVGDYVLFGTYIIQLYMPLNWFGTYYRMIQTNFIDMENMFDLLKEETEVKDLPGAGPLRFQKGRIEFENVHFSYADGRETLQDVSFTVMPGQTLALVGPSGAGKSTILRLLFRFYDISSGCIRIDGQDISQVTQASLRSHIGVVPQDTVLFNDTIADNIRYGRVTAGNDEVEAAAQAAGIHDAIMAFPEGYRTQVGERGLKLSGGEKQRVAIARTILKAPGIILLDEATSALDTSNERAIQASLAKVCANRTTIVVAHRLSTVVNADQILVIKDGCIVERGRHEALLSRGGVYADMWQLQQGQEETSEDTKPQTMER
A short description of experiment [16]: promoters of myeloid differentiation in arrested cells, primary screen, cell-based, GFP/MAC1 double positive, flow cytometry, validation set (AID 588685;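 active means differentiation response of at least 50%, scaled between solvent and reference control, from cells with both markers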;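 further: compound exposure lasts four days before antibody staining and flow analysis; 0% = DMSO wells and 100% = 5 µM fulvestrant positive control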). Conditions: ER-HoxA9 marrow cells, stronger effect = higher value, normalized: vehicle 0, fulvestrant 100.

With `Nc1cc(-c2ccncc2)c[nH]c1=O`, the percent of DMSO control GFP in experiment [1] is 103% (inactive). Besides, the values for the GFP response vs DMSO in experiment [2] and in experiment [4] were 103% (inactive) and 102% (inactive), respectively. The percent response of DMSO control in experiment [3] is 112% (inactive). Further, the GFP response, % of DMSO in [5] was 105% (inactive). For the same compound, in experiment [6], the double positive events was determined as 63.1%. In addition, the vesicle binding response in experiment [6] is 184% (inactive). The inhibition (as a rule, the change of the read-out against control, counted positive when it falls) in [7] is -11.8% (inactive); in [11] it was -8.58% (inactive); in experiment [15], -6% (inactive). The superoxide response (% of plate) in experiment [8] is 82.5% (inactive). Also, in experiment [9], the aptamer binding inhibition was -6% (inactive). The response in [10] was 8.85% (inactive); in experiment [12] it was -0.06% (inactive). In experiment [13], the binding (% of control) was 105% (inactive). The efflux inhibition (fraction of control) in experiment [14] was 0.015 (inactive). The differentiation response in experiment [16] is -4.57% (inactive).

Take `CCN(CC)C(=O)N1CCN(C)CC1`: the percent of DMSO control GFP in [1] was 101% (inactive). Besides, the GFP response vs DMSO in experiment [2] is 106% (inactive); in experiment [4], 101% (inactive). Also, the percent response of DMSO control in experiment [3] is 101% (inactive). For the same compound, in experiment [5], the GFP response, % of DMSO was 108% (inactive). Further, the double positive events in [6] stood at 63.6%. In addition, the vesicle binding response in [6] was 158% (inactive). Besides, the inhibition was -3.77% (inactive) in experiment [7], 7.6% (inactive) in experiment [11] and 9% (inactive) in experiment [15]. Further, the superoxide response (% of plate) in experiment [8] is 104% (inactive). The aptamer binding inhibition in experiment [9] was -1% (inactive). The response was -0.51% (inactive) in experiment [10] and 0.18% (inactive) in [12]. Moreover, the binding (% of control) in experiment [13] was 103% (inactive). In addition, in experiment [14], the efflux inhibition (fraction of control) was 0.72 (active). For the same compound, the differentiation response in experiment [16] is -13.3% (inactive).

Consider `Cc1nonc1CN(C)C(=O)c1ccc(OC2CCN(Cc3ccccn3)CC2)cc1`, for which the percent of DMSO control GFP in [1] is 107% (inactive). In addition, the figures for the GFP response vs DMSO in [2] and in [4] were 97.2% (inactive) and 83.5% (inactive), respectively. In addition, the percent response of DMSO control in [3] is 113% (inactive). Also, the GFP response, % of DMSO in [5] is 102% (inactive). In experiment [6], the double positive events turned out to be 61.2%. The vesicle binding response in experiment [6] is 249% (inactive). Also, the inhibition in experiment [7] is 19.3% (inactive); in experiment [11], -5.72% (inactive); in experiment [15], 13% (inactive). For the same compound, in experiment [8], the superoxide response (% of plate) was 95.8% (inactive). In experiment [9], the aptamer binding inhibition was 0% (inactive). The response in [10] is -11.2% (inactive); in [12], 2.07% (inactive). In experiment [13], the binding (% of control) was 97.6% (inactive). Also, the efflux inhibition (fraction of control) in experiment [14] was 0.14 (inactive). The differentiation response in experiment [16] is 6.11% (inactive).

As for `CCN1C(=O)C(CC(=O)Nc2ccc(F)cc2)N(Cc2ccco2)C1=S` (stereo not drawn), the percent of DMSO control GFP in [1] was 99% (inactive). In addition, the GFP response vs DMSO is 102% (inactive) in experiment [2] and 106% (inactive) in [4]. In addition, in experiment [3], the percent response of DMSO control is 95.1% (inactive). The GFP response, % of DMSO in experiment [5] was 114% (inactive). The double positive events in experiment [6] amounted to 62.4%. For the same compound, in experiment [6], the vesicle binding response was 194% (inactive). Moreover, the inhibition in [7] was 15.1% (inactive); in experiment [11], -8.85% (inactive); in experiment [15], 7% (inactive). The superoxide response (% of plate) in experiment [8] was 107% (inactive). Also, the aptamer binding inhibition in experiment [9] is 5% (inactive). Further, the response in [10] was -17.8% (inactive); in experiment [12], 1.67% (inactive). Also, the binding (% of control) in [13] is 99.9% (inactive). Besides, the efflux inhibition (fraction of control) in experiment [14] was -0.04 (inactive). In addition, in [16], the differentiation response is 18.7% (inactive).
